“And” between values parts separate entries of the source, which are not always exact repeats. Equal values may be shown once. Records with an inconclusive call do not appear. A call without a number means that no potency is given here. A structure can be active in one record and inactive in another. The source made the active and inactive calls. The call rests on the fitted dose curve; in most records, active means well fitted curve in the direction sought with a large enough effect; inconclusive means small, poorly fitted or top-dose-only effect, or another doubt; inactive means no such curve, though single readings can be large; an effect the other way counts as inactive or inconclusive.
Potency means the concentration at half of the fitted maximal effect.

Sequence of Glutathione peroxidase 1 (Homo sapiens) (P07203 whole entry, looked up): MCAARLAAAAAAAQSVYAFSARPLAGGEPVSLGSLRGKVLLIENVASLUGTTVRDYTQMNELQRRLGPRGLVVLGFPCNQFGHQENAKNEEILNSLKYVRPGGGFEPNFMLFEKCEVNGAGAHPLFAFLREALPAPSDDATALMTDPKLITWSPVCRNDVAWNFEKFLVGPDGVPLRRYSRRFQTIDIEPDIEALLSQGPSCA

System in the first assay: not listed separately
In words: NCATS anti-infectives library activity on HEK293 viability as a counter-qHTS vs the C. elegans viability qHTS (AID 1745854).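 Further: HEK293 cells exposed to compounds for 24 hr before the viability read.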 Particulars: HEK293 viability counter-screen; series mostly up to 41.8 µM; activity change, negative = cytotoxicity: at the top concentration. An outline of the steps: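 Compound titrations (final up to 41.7 uM) were incubated with HEK293 cells for 24 hr at 37C under 5% CO2. Viable cells were quantified with CellTiter-Glo after 10 min at ambient temperature.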
For orientation: qHTS replaces the single test concentration by a dilution series.
On to `CC(C)[C@H](C(=O)Nc1ccc(C(=O)NO)cc1)c1ccccc1`, for which the “activity change, negative = cytotoxicity” value was 1.62% (inactive).

`Nc1ccn([C@@H]2CS[C@H](CO)O2)c(=O)n1`: the “activity change, negative = cytotoxicity” value is -16.9% (inactive).

As for `CN(C)Cc1c(C(=O)NCCOc2ccc(C(=O)NO)cc2)oc2ccccc12`, the “activity change, negative = cytotoxicity” value is 1.68% (inactive).

In the case of `COc1cccc2c(NCc3ccccc3)nc(-n3c(N)nc4ccccc43)nc12`, the Potency was 7.08 µM (active).

For `CC(C)(C)OC(=O)Nc1ccc(-c2cc(C(=O)NCCCCCCC(=O)NO)no2)cc1`, the “activity change, negative = cytotoxicity” value is -18.2% (inactive).

In the case of `O=C(CCCCCCNC(=O)c1cnc(N(c2ccccc2)c2ccccc2)nc1)NO`, the “activity change, negative = cytotoxicity” value is 1.02% (inactive).

With `COc1cc2c(cc1-c1c(C)noc1C)ncc1[nH]c(=O)n([C@H](C)c3ccccn3)c12`, the “activity change, negative = cytotoxicity” value was -12.8% (inactive).

The target of a further assay is Glutathione peroxidase 1 (Homo sapiens) (UniProt P07203). In words: Primary qHTS Assay for Inhibitors of Recombinant Selenoprotein Glutathione Peroxidase 1 (GPX1) (AID 1845191). Further: nearly all actives have a fitted effect of over 65% in size. Particulars: recombinant GPX1, GR-coupled NADPH fluorescence, 15 min; series mostly up to 48.8 µM; activity, negative = inhibition: at the top concentration; outcome: at the top concentration. In a few lines:
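GR-coupled readout: NADPH consumption tracked by fluorescence, ex 340/em 450 nm, at t=0 and after 15 min at RT. Final mix 10 nM GPX1, 1 mM GSH, 0.5 mM CHP, 0.5 mM NADPH, 100 nM GR, 0.01% BSA, following 30 min enzyme–compound preincubation.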
Regarding `C[C@]1(CO)CN(c2cc(C(=O)Nc3ccc4c(c3)-c3c(c(C(N)=O)nn3-c3ccc(F)cc3)CC4)c(Cl)cn2)C[C@@]1(C)CO`, the “activity, negative = inhibition” value was -20.8% (inactive).

On to `CC(C)[C@H](C(=O)Nc1ccc(C(=O)NO)cc1)c1ccccc1`, for which the outcome was inactive.

On to `Nc1ccn([C@@H]2CS[C@H](CO)O2)c(=O)n1`, for which the Potency entry is “inactive”.

For `CC(C)(C)c1cc(C(C)(C)C)c(NC(=O)c2c[nH]c3ccccc3c2=O)cc1O`, the Potency entry is “inactive”.

For `Cc1cc(C(=O)N2CCN(c3cccc(Cl)c3)CC2)n(-c2ccccc2)n1`, the “activity, negative = inhibition” value is -6.72% (inactive).

For the compound `O=C(NC1CCNCC1)c1[nH]ncc1NC(=O)c1c(Cl)cccc1Cl`, the outcome was inactive.

As for `CNC(=O)c1ccccc1Nc1nc(Nc2ccc(N3CCOCC3)cc2OC)ncc1Cl`, the Potency result was “inactive”.

Turning to `CC(C)Nc1cc(C(F)(F)F)cc2nc(NC(=O)c3cccnc3)nn12`, the “activity, negative = inhibition” value is -25.9% (inactive).

`CC(C)CC(=O)Nc1n[nH]c2c1CN(C(=O)C1CCN(C)CC1)C2(C)C`: the Potency result is “inactive”.

For `Cn1cc(-c2[nH]c3cc(NC(=O)[C@H](N)C4CCCCC4)cc4c3c2C=NNC4=O)cn1`, the Potency entry is “inactive”.

In the case of `CCCCCCCCCC(=O)N[C@@H](Cc1c[nH]c2ccccc12)C(=O)N[C@H](CC(N)=O)C(=O)N[C@@H](CC(=O)O)C(=O)N[C@@H]1C(=O)NCC(=O)N[C@@H](CCCN)C(=O)N[C@@H](CC(=O)O)C(=O)N[C@H](C)C(=O)N[C@@H](CC(=O)O)C(=O)NCC(=O)N[C@H](CO)C(=O)N[C@@H]([C@@H](C)CC(=O)O)C(=O)N[C@@H](CC(=O)c2ccccc2N)C(=O)O[C@@H]1C`, the Potency result is “inactive”.

`CC1(C)CCC(c2ccc(Cl)cc2)=C(CN2CCN(c3ccc(C(=O)NS(=O)(=O)c4ccc(N[C@H](CCN5CCOCC5)CSc5ccccc5)c(S(=O)(=O)C(F)(F)F)c4)cc3)CC2)C1`: the Potency entry was “inactive”.

Take `CS(=O)(=O)N1CCN(Cc2cc3nc(-c4cccc5[nH]ncc45)nc(N4CCOCC4)c3s2)CC1`: the “activity, negative = inhibition” value was 0.702% (inactive).

For the compound `O=C(c1cncc(Br)c1)N1CCC(N2CCCC2)CC1`, the outcome was inactive.

`COc1c(OCCCN2CCOCC2)ccc2c3n(c(=NC(=O)c4cnc(N)nc4)nc12)CCN3`: the activity, negative = inhibition is -31.4% [at 9.52 µM] (inactive) and 3.3% [at 9.52 µM] (inactive); the outcome is “inactive [at 9.52 µM]”.

In the case of `CN(C)Cc1c(C(=O)NCCOc2ccc(C(=O)NO)cc2)oc2ccccc12`, the Potency result is “inactive”.

Consider `CN1c2cc(O)c(N=NC(N)=O)cc2CC1S(=O)(=O)O` (stereo not given), for which the Potency entry was “inactive”.

Take `COC(=O)c1ccc2c(C(=Nc3ccc(N(C)C(=O)CN4CCN(C)CC4)cc3)c3ccccc3)c(O)[nH]c2c1`: the Potency result was “inactive”.

Regarding `COc1cc(C(=O)N2CCC(N3CCN(C)CC3)CC2)ccc1Nc1ncc2c(n1)N(C)c1ccccc1C(=O)N2C`, the Potency entry was “inactive”.

As for `COc1cccc2c(NCc3ccccc3)nc(-n3c(N)nc4ccccc43)nc12`, the outcome was inactive.

With `COc1cc(C(C)C)c2c(c1)S(=O)(=O)N(COc1cc(=O)n3cccc(OCCN4CCCCC4)c3n1)C2=O`, the “activity, negative = inhibition” value is -2.4% (inactive).

In the case of `CC(C)C[C@H](NC(=O)CNC(=O)c1cc(Cl)ccc1Cl)B(O)O`, the outcome was inactive.

As for `CC[C@H](CO)Nc1nc(NCc2ccccc2)c2ncn(C(C)C)c2n1`, the “activity, negative = inhibition” value was -5.49% (inactive).

For `CCCNC(=O)Nc1ccc(Oc2ncnc3cc(OC)c(OC)cc23)cc1Cl`, the “activity, negative = inhibition” value was -8.05% (inactive).

Consider `CCNC(=O)Nc1ccc2ncc(Nc3ccc(C)cc3)nc2n1`, for which the “activity, negative = inhibition” value is -14.5% (inactive).

Regarding `CNC(=O)c1ccc(-c2cnc3ncc(Cc4ccc5ncccc5c4)n3n2)cc1F`, the result was inactive.

`Cc1nc2ccc(CN(C)c3ccc(C(=O)N[C@@H](CCC(=O)O)C(=O)O)s3)cc2c(=O)[nH]1`: the Potency was 25.5 µM (active) and inactive and 22.7 µM (active).

Regarding `CC(C)(C)OC(=O)Nc1ccc(-c2cc(C(=O)NCCCCCCC(=O)NO)no2)cc1`, the result was inactive.

As to `CC(=O)SC[C@@H](C)C(=O)N1CCC[C@H]1C(=O)N[C@@H](Cc1ccccc1)C(=O)O`, the result was inactive.

On to `CN(C)CCCN=c1c2ccccc2n(C)c2[nH]c(=O)n(C)c(=O)c12`, for which the outcome was inactive.

As to `CCc1cc2c(cc1N1CCC(N3CCOCC3)CC1)C(C)(C)c1[nH]c3cc(C#N)ccc3c1C2=O`, the Potency result is “inactive”.

With `O=c1c2ccccc2nc2n1CCc1c-2[nH]c2ccccc12`, the “activity, negative = inhibition” value is 3.53% (inactive).

On to `O=C(NCCS(=O)(=O)c1ccc(C(F)(F)F)cn1)c1ccc(Cl)cc1`, for which the result was inactive.

For the compound `COC(=O)C1=C(C)NC(C)=C(C(=O)OCCN2CCN(C(c3ccccc3)c3ccccc3)CC2)C1c1cccc([N+](=O)[O-])c1` (stereo not given), the result was inactive.

As to `COc1cc(OC2CCN(C)CC2)ccc1Nc1ncc2c(n1)n(C1CCCC1)c(=O)n2C`, the “activity, negative = inhibition” value was -11.4% (inactive).

Take `CCN1CCN(Cc2ccc(-c3cc4c(N[C@H](C)c5ccccc5)ncnc4[nH]3)cc2)CC1`: the result was inactive.

In the case of `Cc1cc(Nc2cc(NC(=O)c3c(Cl)cccc3Cl)ccn2)nc(N)n1`, the outcome was inactive.
